The structures appear in SMILES notation. Results filed as inconclusive are left out. Activity calls are given as the source filed them. Rule for the calls: active = hit-call score of the fitted dose curve at least 0.9, where 1 is the maximum; inconclusive = response in the unintended direction; inactive = score below 0.9.

Here are results for 35 molecules from PubChem BioAssay (EPA / NIEHS).

Experiment [1] in a line: Tanguay_ZF_120hpf_ActivityScore_legacy: (Legacy) Oregon State University Tanguay Lab 120 Hour Post-fertilization zebrafish Assay Score for Activity (AID 2283742).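 For AC50: dechorionated Tropical 5D wild-type zebrafish embryos held singly per well; static exposure from 6 hpf until 120 hpf at 28 °C.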 Summed up:
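Dechorionated Tropical 5D embryos, one per well from 6 hpf, statically exposed to 120 hpf at 28 °C in 0.64% DMSO. Mortality and malformations scored binary by brightfield microscopy; activity score combines 18 endpoints, fitted positively versus DMSO.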

Experiment [2] in a line: ArunA_CellTiter_hNC: Viability Assessment in the ArunA Biomedical's Oris Neural Crest (hNC) Cell Migration Assay (AID 2283752). In outline:
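Human H9-derived neural crest stem cells were plated at 60,000 per well on Matrigel in growth medium with LIF and bFGF, incubated 16 h at 37C, then exposed to chemical for 72 h. Viability was read with CellTiter Aqueous One as loss of signal versus DMSO.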

Experiment [3] is described as follows: ArunA_Migration_hNP: ArunA Biomedical's Oris Neuroprogenitor (hNP) Cell Migration Assay (AID 2283754). In outline:
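Human H9-derived hNP1 neuroprogenitors on Matrigel with LIF/bFGF, plated around seeding stoppers for 16 h at 37C; stoppers removed at start of 72 h chemical exposure. Calcein-AM staining, fluorescence 494/517 nm in detection zone; loss-of-signal vs DMSO; cytochalasin D control.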

A short description of experiment [4]: ArunA_Migration_hNC: ArunA Biomedical's Oris Neural Crest (hNC) Cell Migration Assay (AID 2283755). Summed up: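 Human H9-derived neural crest stem cells, 60,000/well on Matrigel, 16 h at 37C, then 72 h chemical exposure after seeding-stopper removal. Migration into detection zone read as calcein-AM fluorescence (ex494/em517), relative to DMSO.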
Experiment [5] can be described thus: ArunA_NOG_NucleusCount: ArunA Biomedical's Neurite Outgrowth (NOG) Assay for Nucleus Count (AID 2283756). Summed up: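 Human H9-derived differentiated neurons were exposed for 48 h right after seeding. Hoechst-stained nuclei gated by size and intensity were counted by automated high-content imaging as viable neurons. Loss of signal vs DMSO.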
Experiment [6] in a line: ArunA_NOG_NeuriteLength: ArunA Biomedical's Neurite Outgrowth (NOG) Assay for Neurite Length (AID 2283757). Summed up:
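Differentiated human H9-derived neurons were exposed for 48 h from seeding, then stained with Hoechst and βIII-tubulin. Automated high-content imaging gave total neurite length per valid neuron, counting processes >10 um. Loss of signal was scored versus DMSO.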

The nature of experiment [7]: ArunA_NOG_NeuritesPerNeuron: ArunA Biomedical's Neurite Outgrowth (NOG) Assay for Neurites Per Neuron (AID 2283758). In outline: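 Differentiated human H9-derived neurons exposed to chemicals for 48 h from seeding, then stained with Hoechst and βIII-tubulin/DyLight 488. Automated imaging counted neurites (processes >10 um) per valid neuron; loss of signal versus DMSO scored.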

Experiment [8] can be described thus: ArunA_NOG_BranchPointsPerNeurite: ArunA Biomedical's Neurite Outgrowth (NOG) Assay for Branch Points Per Neurite (AID 2283759). In outline: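 Automated image analysis traced neurites (processes >10 um) from valid cell bodies after Hoechst and βIII-tubulin staining. hNN cells from H9 embryonic stem cells, 48 h exposure. Fitted bidirectionally against DMSO.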
Experiment [9] is described as follows: ArunA_CellTiter_hNP: Viability Assessment in the ArunA Biomedical's Oris Neural Crest (hNC) Cell Migration Assay (AID 2283753). In outline:
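H9-derived hNP1 neuroprogenitors, 60,000/well on Matrigel, cultured 16 h, then 72 h chemical exposure in test medium. Cell titer via CellTiter Aqueous One; positive-direction fit vs DMSO.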

The subject of experiment [10] is Thyroperoxidase (TPO), gene 445522. Briefly: CCTE_Simmons_GUA_TPO: CCTE's Guaiacol Assay for Thyroperoxidase (TPO) Inhibition, Simmons Lab (AID 2283750). Summed up:
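Porcine thyroid microsomes (25 ug) in 200mM potassium phosphate, preincubated 30 s at 37C with compound (8 concentrations, 5 nM–87.5 uM) and 35mM guaiacol; 1mM H2O2 starts reaction. Absorbance change at 450nm over first 80 s; loss of signal versus DMSO, three replicates.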

As to `FC(F)C(F)(F)OCC(Cn1cncn1)c1ccc(Cl)cc1Cl` (stereo not given), in [1], the AC50 (in general, the midpoint of the concentration-response curve, whichever way the signal moves) is 0.00154 µM (active).
For `CC1=NNC(=O)N(/N=C/c2cccnc2)C1`, the result in experiment [1], in [2], in experiment [3] and in experiment [4] was inactive. Besides, the AC50 in experiment [5] was 59.4 µM (active); in [6] it was 73.8 µM (active); in experiment [7] it was 65 µM (active); in experiment [8], 66.2 µM (active).
`Nc1c(Cl)cc([N+](=O)[O-])cc1Cl`: in experiment [1], the AC50 is 93.6 µM (active).
With `CCOP(=S)(OCC)Oc1cc(C)nc(C(C)C)n1`, in experiment [1], the outcome was inactive.
The same measure, in the same setting: for `CON=C(C(=O)OC)c1ccccc1CON=C(C)c1cccc(C(F)(F)F)c1` the value was “inactive”.
Still for that read-out and setting: the entry for `Nc1nc(N)nc(NC2CC2)n1` is “inactive”; for `CNC(=O)Oc1cccc2c1OC(C)(C)O2` it is “inactive”.
On the same count and under the same terms, for `CC(Oc1cccc(Cl)c1)C(=O)O` (stereo not given) the value was “inactive”; for `COP(=O)(OC)SCn1c(=O)oc2cc(Cl)cnc21`, “inactive”; for `Cc1ccn2nc(S(=O)(=O)Nc3c(F)cccc3F)nc2n1`, “inactive”.
For `CCOP(=O)(NC(C)C)Oc1ccc(SC)c(C)c1` (stereo not given), in experiment [1], the AC50 is 33.3 µM (active).
As for `C[N+]1(C)CCCCC1`, the result in [1] was inactive.
Still for that read-out and setting: the entry for `CCCOCC(=Nc1ccc(Cl)cc1C(F)(F)F)n1ccnc1` is “inactive”; for `CC(=NC#N)N(C)Cc1ccc(Cl)nc1` it is “inactive”.
Regarding `S=C1NCCN1`, the molecule was called inactive in [1], in experiment [2], in experiment [9], in experiment [3], in experiment [4] and in experiment [5]. The outcome in experiment [8] was inactive.
Turning to `COP(=O)(NC(C)=O)SC` (stereo not given), the outcome in [1] and in [10] was inactive.
As to `O=[N+]([O-])c1cc(C(F)(F)F)c(Cl)c([N+](=O)[O-])c1Nc1ncc(C(F)(F)F)cc1Cl`, in experiment [1], the AC50 is 45.7 µM (active). Also, the molecule was classed as inactive in experiment [2], in experiment [9], in [4] and in experiment [5].
For `CCCOc1nn(C(=O)NS(=O)(=O)c2ccccc2C(=O)OC)c(=O)n1C`, the molecule was classed as inactive in experiment [1].
On the same count and under the same terms, for `CCCSP(=O)(OCC)SCCC` the value was “inactive”; for `CNc1cnn(-c2cccc(C(F)(F)F)c2)c(=O)c1Cl`, “inactive”.
On to `C[Si](Cn1cncn1)(c1ccc(F)cc1)c1ccc(F)cc1`, for which, in [1], the AC50 is 35.9 µM (active). For the same molecule, the outcome in experiment [3], in experiment [4], in [5] and in experiment [8] was inactive.
On to `CCOP(=S)(OCC)Oc1ccc2c(C)c(Cl)c(=O)oc2c1`, for which the molecule was called inactive in [1].
Same read-out and setting: the entry for `CCNc1nc(Cl)nc(NC(C)(C)C#N)n1` is “inactive”; for `COc1cc(OC)nc(Sc2cccc(Cl)c2C(=O)O)n1` it is “inactive”.
Still for that read-out and setting: the entry for `C#CCC1=C(C)C(OC(=O)C2C(C=C(C)C)C2(C)C)CC1=O` (stereo not given) is “inactive”; for `COP(=O)(OC)OC(Br)C(Cl)(Cl)Br` (stereo not given) it is “inactive”.
The same measure, in the same setting: the entry for `CN1COCN(Cc2cnc(Cl)s2)C1=N[N+](=O)[O-]` is “inactive”.
For `CCOC(=O)CC(SP(=O)(OC)OC)C(=O)OCC` (stereo not given), the outcome in experiment [1] and in [10] was inactive.
With `C#CC(C)(C)NC(=O)c1cc(Cl)cc(Cl)c1`, the result in experiment [1] was inactive.
On to `CN(C)[C@@H]1C(=O)C(C(N)=O)=C(O)[C@@]2(O)C(=O)C3=C(O)c4c(O)cccc4[C@@](C)(O)[C@H]3[C@H](O)[C@@H]12`, for which the molecule was called inactive in experiment [1]. Besides, the AC50 in experiment [9] was 4.16 µM (active); in [3], 50 µM (active); in experiment [4] it was 50 µM (active); in [5], 44.7 µM (active); in experiment [6], 78.6 µM (active); in experiment [7], 83.4 µM (active). In experiment [8], the AC50 was 89.6 µM (active).
Regarding `CC[C@H](C)[C@H]1O[C@]2(C=C[C@@H]1C)C[C@@H]1C[C@@H](C/C=C(\C)[C@@H](O[C@H]3C[C@H](OC)[C@@H](O[C@H]4C[C@H](OC)[C@@H](NC)[C@H](C)O4)[C@H](C)O3)[C@@H](C)/C=C/C=C3\CO[C@@H]4[C@H](O)C(C)=C[C@@H](C(=O)O1)[C@]34O)O2`, the concentration at half-maximal activity (AC50) in [1] was 1.49 µM (active).
For the molecule `CC(COc1ccc(Oc2ccccc2)cc1)Oc1ccccn1` (stereo not given), the molecule was called inactive in [1].
Regarding `CSC1=N[C@@](C)(c2ccccc2)C(=O)N1Nc1ccccc1`, in experiment [1], the half-maximal activity concentration (AC50) is 37.6 µM (active).
`CCC(=O)Nc1ccc(Cl)c(Cl)c1`: in [1], the molecule was called inactive.
Still for that read-out and setting: the entry for `CCOP(=S)(Oc1cnc(C(C)(C)C)nc1)OC(C)C` (stereo not given) is “inactive”.
